Common to all, as to experiment: NCI-60 one-dose screen, 48 h (100 = growth as untreated, 0 = no growth, -100 = all killed)
Details in all cases: 10 µM unless noted

Test [1] deals with NCI-H23 lung.
Test [2] concerns NCI-H322M lung.
Test [3] deals with HOP-62 NSCLC.
For test [4], the system named is NCI-H460 lung.
Test [5] relates to NCI-H522 lung.
For test [6], the system named is A549/ATCC NSCLC.
Test [7] relates to 786-0 renal.
Test [8] concerns COLO 205 colon.
Test [9] relates to HOP-92 NSCLC.

This is part of a sample that, as a whole, favours compounds with a hit. Of some 83,000 tested, about 20% had one in any assay.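 Single-concentration screen, 48 h exposure, 96-well plates. Endpoint: percent growth. Below 10 = active.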 A number with no mark means an inactive call. Calls of active or inactive are those of the source.

In the case of `CCCCCCCC/C=C/CCCCCCCC1=NC(C)(C)CN1c1ccccc1`, the growth in test [1] was 89.1%; in test [2], 116%; in test [3], 100%; in [4] it was 103%; in test [5], 65.1%; in test [6], 91.6%. In addition, the growth in [7] is 81.8%; in test [8], 97.8%.

In the case of `CC[C@]1(O)C[C@H]2CN(CCc3c([nH]c4ccccc34)C(C(=O)OC)(c3cc4c(cc3OC)N(C)[C@H]3[C@@](O)(C(=O)OC)[C@H](OC(C)=O)[C@]5(CC)[C@@H]6C[C@@H]6CN6CC[C@]43[C@@H]65)C2)C1` (stereo not given in full), the growth is 19.8% in test [1]; 53.8% in test [2]; 24.6% in [3]; 10.7% in test [4]; -9.66% (active) in test [5]; 19.8% in test [6]. For the same molecule, the growth in test [7] is -8.75% (active); in test [8] it was -73.3% (active).

Take `CCN1C(=O)/C(=C/N2N=C(c3ccc(Cl)cc3)CC2c2ccc(OC)cc2)SC1=S` (stereo not given): the growth was 98.3% in test [1]; 89% in test [2]; 96% in test [3]; 99.7% in test [4]; 70.4% in test [5]; 74.3% in [6]. In addition, the growth in test [7] is 76.4%; in test [8], 99.7%.

For the molecule `COc1ccc(-c2cc(C(=O)Nc3ccc(Br)cc3)nc3[nH]c(=O)sc23)cc1`, the growth in [1] was 23.6%; in test [2], 46.8%; in test [3] it was 72.7%; in [4], 28.8%; in test [5] it was -9.13% (active); in test [6], 20.3%. Moreover, the growth in [7] was 57.2%; in test [8], 42.3%.

`O=C1N(Cc2ccccc2Cl)c2ccccc2C12NN=C(c1ccccc1)S2` (stereo not given): the growth in test [1] is 54.8%; in test [2], 56.5%; in test [3] it was 61.2%; in test [4] it was 17.5%; in [5], 75.6%; in test [6], 53.4%. In addition, the growth in test [7] was 73.7%; in [8], 100%.

On to `C#C[C@]1(O)CC[C@H]2[C@@H]3CC=C4c5sc(-c6cccc(Br)c6)nc5CC[C@]4(C)[C@H]3CC[C@@]21C`, for which the growth is 82.9% in test [1]; 73.5% in [2]; 91.5% in test [3]; 78.1% in test [4]; 62.3% in test [5]; 81.2% in test [6]. Further, the growth was 51.9% in test [7] and 118% in test [8].

Take `CC(C)(C)c1ccc(C(=O)Nc2sc3cc(O)ccc3c2C(N)=O)cc1`: the growth in test [1] is 88.3%; in test [2], 86.2%; in test [3], 106%; in test [4], 51.2%; in test [5], 64.9%; in test [6] it was 82.5%. Also, the figures for the growth in [7] and in test [8] were 70.3% and 57.2%, respectively.

`COc1cnc2c(c1)C(=O)c1c-2n(CCCN2CCNCC2)c(=O)c2cc(Cl)ccc12`: the growth is -63.2% (active) in [1]; 54.3% in test [2]; -24.4% (active) in test [3]; -81.2% (active) in [4]; 17.4% in test [5]; -30.9% (active) in test [6]. For the same molecule, the growth in [7] was -81.1% (active); in test [8], 22.7%.

On to `CCN(C(=O)CCl)C(C)(C)C(SSSC(c1ccc(Cl)cc1)C(C)(C)N(CC)C(=O)CCl)c1ccc(Cl)cc1` (stereo not given), for which the growth in [1] was 93.6%; in [2], 87.7%; in [3], 86.6%; in test [4], 81.1%; in test [9] it was 47%; in test [7] it was 79.7%. Further, the growth in test [8] is 56.8%.

For the molecule `CN1C2CCC1/C(=C\c1ccc(Cl)cc1)C(=O)/C2=C/c1ccc(Cl)cc1`, the growth was 62.4% in test [1]; 72.4% in [2]; 85.8% in test [3]; 47% in test [4]; 54.7% in test [5]; 63.7% in test [6]. Further, the figures for the growth in test [7] and in test [8] were 75.4% and 41.7%, respectively.

Take `C/C(=N\Nc1ccc([N+](=O)[O-])cn1)c1ccc(N)cc1`: the growth in test [1] was 109%; in test [2] it was 120%; in test [3], 109%; in [4], 110%; in test [5], 85.8%; in [6] it was 96.1%. In addition, the growth is 99.7% in test [7] and 104% in [8].

For `O=C(O)C(CCc1ccccc1)NCc1ccccc1` (stereo not given), the growth in [1] was 94.9%; in test [2] it was 103%; in test [3], 93.3%; in test [4], 116%; in test [5], 87%; in test [6], 99.7%. Moreover, the values for the growth in [7] and in [8] were 100% and 97.3%, respectively.

Take `CCn1c(Cc2ccccc2Nc2c(Cl)cccc2Cl)nnc1SCC(=O)Nc1cccc(OC)c1`: the growth in [1] is 85%; in test [2] it was 79.4%; in test [3], 94.2%; in test [4] it was 84.8%; in [5], 42.6%; in [6] it was 66.1%. Further, the growth was 89.8% in test [7] and 96.4% in [8].

As for `CC(C)OC1OC(OC(C)C)C(OC(C)C)OC1OC(C)C` (stereo not given), the growth was 94.9% in test [1]; 98.1% in [2]; 123% in test [3]; 104% in [4]; 70.9% in [5]; 92.4% in [6]. Also, the growth in test [7] is 99.4%; in test [8] it was 112%.

Turning to `c1ccc(-c2ccc(-c3ccccc3)[nH]2)cc1`, the growth in [1] is 86.5%; in test [2], 95.6%; in test [3], 105%; in test [4], 103%; in test [5] it was 85.7%; in test [6], 88.7%. The values for the growth in test [7] and in test [8] were 96.6% and 127%, respectively.

As for `COc1ccc(C(=O)O)cc1.[Ag]`, the growth in test [1] is 103%; in [2], 102%; in test [3] it was 113%; in [4], 87.1%; in test [5], 11.8%; in [6] it was 93.4%. The growth in test [7] was 107%; in [8] it was 61.8%.

As to `CCN1C(=O)N(CC)C2C1NC(=O)N2/N=C/C=C/c1ccccc1` (stereo not given), the growth in test [1] is 64.5%; in [2], 63.8%; in [3] it was 41.3%; in test [4], 24.4%; in test [5], 2.08% (active); in test [6], 45.4%. The growth in test [7] was 33%; in test [8] it was 27.4%.

The values above are taken from PubChem BioAssay (NCI).
